The source of these data is PubChem BioAssay (Tox21).

Active and inactive are the calls of the source. The call rests on the fitted dose curve; in most records, active means well fitted curve in the direction sought with a large enough effect in the repeat runs; inconclusive means weak or mixed curves; inactive means flat fitted curve, though single readings scatter.
On the % scale 0 is the no-effect control and ±100 the full control effect.

This assay is described as follows: qHTS assay to test for compound auto fluorescence at 590 nm (red) in HepG2 cells (AID 720674). The following applies: HepG2 autofluorescence, red 540/590 nm, 1 h; series mostly up to 91.3 µM; fluorescence, relative to Rose Bengal: at the top concentration. From the text: U.S. Tox21 Program National Center for Advancing Translational Sciences [NCATS] NIH Chemical Genomics Center [NCGC] U.S. Environmental Protection Agency [EPA] National Institutes of Environmental Health Sciences [NIEHS] National Toxicology Program [NTP] U.S. Food and Drug Administration [FDA] Tox21 Assay Overview: Compound auto fluorescence often interferes with screening of the compound library against various biological targets and signaling pathways. Some of these compounds may have fluorophoric properties. Such properties may interfere with the assay outputs resulting in false positives and/or negatives. To decrease such complications and ensure the compound activities are relevant in terms of biological response, the Tox21 10K compound library was screened for auto fluorescence. From the fluorophores used as reporter signals in our screening assays, the auto fluorescence equivalencies of compounds against three fluorophores have been evaluated: Triamterene, Fluorescein and Rose Bengal sodium for blue, green and red fluorescence, respectively. The fluorescence intensities were measured using Excitation/Emission wavelengths at 405/460nm, 485/535nm and 540/590nm for blue, green and red labels, respectively. This assay includes the red fluorescence data.
Tox21 Assay Protocol Summary: 2,000 HepG2 cells in 5 uL of culture medium (MEM containing 10% FBS) per well were dispensed into black wall/clear bottom 1536-well plates using a Multidrop Combi Dispenser (ThermoFisher Scientific, Waltham, MA). The assay plates were incubated overnight at 37 C to allow cell attachment to the well bottom, followed by the transfer of 23 nL compound or DMSO vehicle by a pintool work station (Kalypsys , San Diego, CA). After the assay plates were incubated for 1 hr at 37 C and 5% CO2, fluorescence intensities in the assay plates were measured by an Envision (PerkinElmer, Shelton, CT) plate reader using three labels for measuring blue, green and red fluorescence at […] 460, 535 and 590 nm respectively.
Regarding `Clc1ccc(C(Cl)(Cl)Cl)cn1`, the “fluorescence, relative to Rose Bengal” value is -0.418% (inactive).

On to `CC(C)(C)c1cc(O)ccc1O`, for which the compound was called inactive.

Take `O=C1C2CC=CCC2C(=O)N1SC(Cl)(Cl)Cl` (stereo not given): the result was inactive.

Regarding `CCOC(=O)COc1ccc(Cl)cc1Cl`, the “fluorescence, relative to Rose Bengal” value is 0.175% (inactive).

As to `CNC(=O)O/N=C(/CSC)C(C)(C)C`, the “fluorescence, relative to Rose Bengal” value is -0.0547% (inactive).

Take `CCNP(=S)(OC)O/C(C)=C/C(=O)OC(C)C` (stereo not given): the “fluorescence, relative to Rose Bengal” value was 0.18% (inactive).

Regarding `CC(O)CCl` (stereo not given), the “fluorescence, relative to Rose Bengal” value is -0.0878% (inactive).

For the compound `CC1=C2[C@H]3OC(=O)[C@@H](C)[C@@H]3CC[C@@]2(C)C=CC1=O`, the “fluorescence, relative to Rose Bengal” value was 0.0483% [at 46 µM] (inactive).

With `NC(=O)CS(=O)C(c1ccccc1)c1ccccc1` (stereo not given), the “fluorescence, relative to Rose Bengal” value was -0.378% [at 46 µM] (inactive).

For `C=C1CC[C@@]2(O)[C@H]3Cc4ccc(O)c5c4[C@@]2(CCN3CC2CC2)[C@H]1O5`, the “fluorescence, relative to Rose Bengal” value was -0.215% [at 46 µM] (inactive).

For `N[C@@H]1C[C@H]1c1ccccc1`, the “fluorescence, relative to Rose Bengal” value was -0.0106% [at 46 µM] (inactive).

As for `COP(=O)(O)OC`, the “fluorescence, relative to Rose Bengal” value was 0.146% [at 95.7 µM] (inactive).

Consider `O=C(Cl)C(Cl)(Cl)Cl`, for which the “fluorescence, relative to Rose Bengal” value is 0.198% (inactive).

Regarding `C(COCC1CO1)OCC1CO1` (stereo not given), the “fluorescence, relative to Rose Bengal” value is -0.271% (inactive).

As for `O=P(O)(O)CN(CP(=O)(O)O)CP(=O)(O)O`, the fluorescence, relative to Rose Bengal was -0.158% [at 18.6 µM] (inactive).

For the compound `CCC1(c2ccccc2)C(=O)N(COC)C(=O)N(COC)C1=O`, the “fluorescence, relative to Rose Bengal” value was -0.392% [at 46 µM] (inactive).

In the case of `C=C1C[C@@H]2[C@H](CC[C@]3(C)C(=O)CC[C@@H]23)[C@@]2(C)C=CC(=O)C=C12`, the “fluorescence, relative to Rose Bengal” value is -0.197% [at 46 µM] (inactive).

With `[P]#[In]`, the “fluorescence, relative to Rose Bengal” value was -0.0615% (inactive).

Consider `O=C(Cl)/C=C/C(=O)Cl`, for which the “fluorescence, relative to Rose Bengal” value is 0.333% [at 95.7 µM] (inactive).

Turning to `CCN(CCO)CCn1c(Cc2ccccc2)nc2c1c(=O)n(C)c(=O)n2C`, the “fluorescence, relative to Rose Bengal” value is -0.589% [at 46 µM] (inactive).

As for `CCCN1CCC[C@@H]2Cc3nc(N)ncc3C[C@H]21`, the “fluorescence, relative to Rose Bengal” value is 0.104% [at 46 µM] (inactive).

In the case of `O=C1CC(=O)NC(=O)N1`, the “fluorescence, relative to Rose Bengal” value was 0.0116% (inactive).

Consider `C[N+]1(C)CCCCC1`, for which the “fluorescence, relative to Rose Bengal” value is 0.359% (inactive).

Regarding `O=C(O)c1c(Cl)ccc2cc(Cl)cnc12`, the “fluorescence, relative to Rose Bengal” value is 0.0166% (inactive).

Consider `Clc1nc(Cl)nc(Nc2ccccc2Cl)n1`, for which the “fluorescence, relative to Rose Bengal” value is 0.316% (inactive).

In the case of `CC(C)(O)C(Cl)(Cl)Cl`, the “fluorescence, relative to Rose Bengal” value is -0.898% [at 46 µM] (inactive).

Consider `CN(CCO)CCO`, for which the “fluorescence, relative to Rose Bengal” value was -0.0491% [at 95.7 µM] (inactive).

For `C[C@@H](N)[C@@H](O)c1ccccc1`, the fluorescence, relative to Rose Bengal was -0.248% [at 18.6 µM] (inactive).

Turning to `CCC(C(N)=O)N1CCCC1=O` (stereo not given), the “fluorescence, relative to Rose Bengal” value was -0.0127% [at 46 µM] (inactive).

As to `CC(C)(C)NC[C@H](O)c1ccc(O)cc1Cl`, the “fluorescence, relative to Rose Bengal” value is -0.584% [at 46 µM] (inactive).

As to `CCCOC(=O)Cc1ccc(OCC(=O)N(CC)CC)c(OC)c1`, the “fluorescence, relative to Rose Bengal” value is 0.279% [at 46 µM] (inactive).

For `COc1cc(CCN)cc(OC)c1OC`, the “fluorescence, relative to Rose Bengal” value was -0.277% [at 95.7 µM] (inactive).

For `CCCCCCCCBr`, the “fluorescence, relative to Rose Bengal” value was 0.0763% (inactive).

`Cn1c(CCCC(=O)O)nc2cc(N(CCCl)CCCl)ccc21`: the “fluorescence, relative to Rose Bengal” value is 0.103% [at 46 µM] (inactive).

On to `CC(C)c1ccc(O)cc1`, for which the “fluorescence, relative to Rose Bengal” value was -0.0021% (inactive).

In the case of `CCN[C@H](C)Cc1cccc(C(F)(F)F)c1`, the “fluorescence, relative to Rose Bengal” value is -0.299% (inactive).

On to `CC(C)[C@]12CC(=O)[C@H](C)[C@H]1C2`, for which the “fluorescence, relative to Rose Bengal” value is 0.0326% (inactive).

With `COc1cc(CC(C)N)cc(OC)c1OC` (stereo not given), the “fluorescence, relative to Rose Bengal” value is -0.326% [at 95.7 µM] (inactive).

Take `CCOP(=O)(CN(CCO)CCO)OCC`: the “fluorescence, relative to Rose Bengal” value was -0.338% (inactive).

Consider `CCCCCCCCSC(=O)Oc1cc(Cl)nnc1-c1ccccc1`, for which the “fluorescence, relative to Rose Bengal” value was 0.0104% (inactive).
